SW480 rerep – inducers of DNA re-replication in SW480 colon cancer cells; SW480 DNA re-replication, Hoechst DNA content imaging, 48 h; Potency, µM (titrated, usually from 46.1 µM), usual class: activators; 1.8% of 340,000 active; note: nearly all actives have a fitted effect of over 55% in size
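250 cells/well; 23 nL cpd via pin tool; 48 hr, 37 C, 5% CO2; Hoechst 40 min; imager read of total nuclear intensity, ex 405/em 500-530 nm.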
KB-V1 cytotox – KB-V1 MDR subline cytotoxicity; KB-V1 MDR cells viability, CellTiter-Glo, 72 h; Potency, µM (titrated, usually from 46.1 µM), hits mostly cytotoxic; 3.4% of 400,000 active; AID 1347076; note: nearly all actives have a fitted effect of over 60% in size
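Drug-selected KB-V1 cells, grown in DMEM lacking phenol red with 10% FBS, receive compound titrations; after three days at 37 degrees C, surviving cell ATP is quantified by CellTiter-Glo luminescence and responses normalized and curve-fitted.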
ELG1 repair inh – blocks ELG1-dependent DNA repair in HEK293T cells. Potency, µM (top dose mostly 46.1 µM), usual class: inhibitors. AID 504467. 2.3% of 330,000 active. HEK293T ELG1-luciferase reporter, luminescence, 16 h; DNA damage induced by 5-fluorouridine; note: nearly all actives have a fitted effect of over 55% in size
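Step one: seed 2,000 cells per well. Step two: pin-transfer compound or DMSO alongside 5-fluorouridine. Step three: incubate 16 hr, 37 °C, 5% CO2. Step four: add ONE-Glo, wait 30 min, read luminescence.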
MCF10A rereplic – inducers of DNA re-replication in MCF 10A breast cells. Potency, µM (top dose mostly 46.1 µM), actives largely listed as activators. 2.9% of 350,000 active. AID 624296. MCF 10A DNA re-replication, Hoechst nuclear intensity, 48 h; note: nearly all actives have a fitted effect of over 50% in size
KB-3-1 tox – KB-3-1 parental cell cytotoxicity | Potency, µM (doses to about 46.1 µM), actives largely listed as cytotoxic | 1.4% of 400,000 active | AID 1347075 | KB-3-1 viability, CellTiter-Glo ATP luminescence, 72 h; note: nearly all actives have a fitted effect of over 60% in size
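Cytotoxicity measured as CellTiter-Glo luminescence after 72 h at 37 C. Compound titrations were pinned onto drug-naive KB-3-1 parental adenocarcinoma cells grown in DMEM with 10% FBS, and normalized data fitted to concentration-response curves.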
A number is an active result; - = inactive; ? = inconclusive; . = no result shown; ! = not active in a repeat. This is a sample that favours compounds with a hit; in the whole collection about 8.2% have one here. Calls come from the whole dose curve; as a rule, active = well fitted curve in the direction sought with a large enough effect; inconclusive = small, poorly fitted or top-dose-only effect, or another doubt; inactive = no such curve, though single readings can be large; an effect the other way counts as inactive or inconclusive.

SMILES | SW480 rerep | KB-V1 cytotox | ELG1 repair inh | MCF10A rereplic | KB-3-1 tox
Cc1cccc(NC(=O)c2oc3ccccc3c2NC(=O)c2cc(=O)c3ccc(C)cc3o2)c1 | . | - | . | . | -
O=C(c1nc(-c2ccc(Cl)cc2)n2c1CCCCC2)N1CCN(c2ccccc2)CC1 | . | - | . | . | -
C=CCn1c(SCC(=O)Nc2c(C)n(C)n(-c3ccccc3)c2=O)nc2ccccc2c1=O | - | - | - | - | -
Clc1ccc(-c2csc3ncnc(Cl)c23)cc1 | 21µM | - | - | 18µM | -
O=C(C1CCCCC1)N1C[C@H](n2cc(C3CC3)nn2)[C@@H](O)C[C@@H]1c1ccc(Cl)cc1 | . | - | . | . | -
CC(CCCC(C)(C)O)NC(=O)c1cc(COc2ccc3ncccc3c2)on1 (stereo unspecified) | - | 5.8µM | 2.59µM | - | ?
O=[N+]([O-])c1cc(S(=O)(=O)NCCN2CCOCC2)ccc1Sc1nnnn1-c1ccccc1 | 15µM | - | ? | ? | 13µM
Cc1cc(NC(=O)/C(C#N)=C\c2ccc(-c3ccc(SC(F)F)cc3)o2)n(-c2ccccc2)n1 | - | - | . | - | -
CCOc1cccc(OCCOCCOc2ccccc2C(C)=O)c1 | - | 15µM | - | - | -
CSc1nn(Cc2ccc(Br)cc2)c(N(C(C)=O)C(C)=O)c1S(=O)(=O)c1ccccc1 | . | ? | . | . | -
COc1cc(OC)cc(C(=O)NC(C(=O)N2CCc3ccccc3C2)C(C)C)c1 (stereo unspecified) | 18µM | ? | ? | ? | ?
O=C1Cc2ccccc2C(c2ccc(Br)cc2)N1 (stereo unspecified) | ? | ? | ? | - | -
CC(=O)N/N=C/c1cc(C(C)(C)C)cc(/C=N/NC(C)=O)c1O | 3.26µM | ? | 14.6µM | 14.6µM | -
COC(=O)c1c(-c2ccc(OC)cc2)sc2ccc(N3CCOCC3)cc12 | - | - | ? | - | 15µM
COc1ccc(C2CC(c3cccc(F)c3)=NN2c2ccc(S(N)(=O)=O)cc2)cc1 (stereo unspecified) | 2.3µM | - | - | 2.1µM | ?
CCc1ccc(-c2cc(C)no2)cc1S(=O)(=O)N1CCN(c2ccc(F)cc2)CC1 | ? | 12µM | ? | - | ?
Cc1onc(-c2c(Cl)cccc2Cl)c1C(=O)OCC(=O)c1ccccc1 | - | - | - | - | -
Cc1ccc(-c2cc(C(=O)NCc3ccccc3)c3c(-c4ccc(C)cc4)[nH]nc3n2)cc1 | . | - | . | . | -
Cc1ccccc1NC(=O)c1sc2nc[nH]c(=O)c2c1C | - | - | - | - | -
Cc1ccccc1N/N=C/c1c(C)nc2ccccn12 | - | - | - | 16µM | -
COc1ccc(NC(=O)N(C)C[C@@H]2OCc3cn(nn3)CCCC(=O)N([C@@H](C)CO)C[C@H]2C)cc1 | . | - | . | . | -
CCC(=O)Nc1cc(C)c(O)c(-c2nc3ncccc3o2)c1 | . | - | . | . | -
CCn1cnc2c(cnn2-c2ccccc2)c1=O | - | 10.3µM | ? | - | ?
CCN(CC)CCCN(Cc1cc2cc(OC)c(OC)cc2[nH]c1=O)C(=O)Nc1ccccc1 | - | - | ? | - | -
O=C1OCCN1C(=O)[C@H]1[C@H](c2ccccc2)C(c2cccc(Cl)c2)=NN1c1ccc(Br)cc1 | 2.06µM | - | ? | ? | -
SMILES | SW480 rerep | KB-V1 cytotox | ELG1 repair inh | MCF10A rereplic | KB-3-1 tox
CC(C)CC1OC(C(C)C)Cc2[nH]c(=S)[nH]c(=O)c21 (stereo unspecified) | . | - | . | . | -
Cc1ccc(C(O)(C(=O)NN(C(=O)c2ccccc2)c2ccccc2)c2ccc(C)cc2)cc1 | ? | - | - | - | -
COc1ccc(Br)cc1CN(C)CC(=O)Nc1cc(Cl)ccc1Cl | - | 7.3µM | - | ? | -
O=C(COC(=O)Cc1ccsc1)Nc1ccc(Cl)cn1 | - | - | - | - | -
C=CCc1cccc(/C=N/NC(=O)CNc2ccccc2OC)c1O | 16µM | ? | ? | ? | ?
COCc1cc(C)nc(OCC(=O)N/N=C/c2ccc(O)cc2)c1C#N | 18µM | - | ? | - | -
CCOC(=O)c1[nH]c2ccc(OCC)cc2c1NC(=O)CN1CCC2(CC1)OCCO2 | - | - | 8.2µM | - | -
COc1cccc(-c2csc(N3CCN(C(=O)NC45CC6CC(CC(C6)C4)C5)CC3)n2)c1 | ? | - | 23.1µM | ? | -
O=C(CN1C(=O)NC2(CCOc3ccccc32)C1=O)NCc1ccccc1 (stereo unspecified) | - | - | - | - | -
CCOC(=O)/C(C#N)=C/c1ccc(-c2ccccc2)o1 | . | - | . | . | -
CCOC(=O)C1=C(C)C(c2ccccc2OC)NC(=S)N1 (stereo unspecified) | - | 23.1µM | - | - | -
CN(C)S(=O)(=O)c1cccc(NC(=O)CSc2nc3c(cc2C#N)C(=O)CC(C)(C)C3)c1 | 16µM | 16µM | ? | 15µM | 21µM
Cc1nnsc1S(=O)c1ccc(Cl)c(Cl)c1 (stereo unspecified) | ? | ? | - | ? | ?
COC(=O)c1ccc(-c2n[nH]c(=O)c3ccccc23)cc1 | - | - | ? | - | -
C[C@@H]1CC2C3CCC4=CC(=O)C=C[C@]4(C)[C@@]3(F)[C@@H](O)C[C@]2(C)[C@@]1(O)C(=O)COC(=O)c1cccc(S(=O)(=O)O)c1 (stereo partly specified) | - | . | . | - | .
COc1cc(CCN2C(=O)c3cccc4cccc(c34)C2=O)c(S(=O)(=O)N2CCC(C)CC2)cc1OC | - | - | 21µM | - | -
Cc1cccc(NC(=O)c2cc([N+](=O)[O-])ccc2NC2CCCCC2)c1 | - | 13µM | - | - | -
Cc1cccnc1NC(=O)CN1C(=O)c2ccccc2S1(=O)=O | - | - | - | - | -
Cc1ccccc1NC(=O)CCCSc1nc2ccccc2s1 | - | 15µM | - | - | -
Cc1cc(C)c(S(=O)(=O)c2cccc(C(F)(F)F)c2)c(=O)[nH]1 | - | - | - | - | -
Cc1cn([C@H]2C[C@H](O)[C@@H](CCC(=O)NCCc3ccc4ccccc4c3)O2)c(=O)[nH]c1=O | . | - | . | . | -
O=C(NCCN1CCOCC1)c1ccc2c(c1)N(Cc1c(F)cccc1Cl)C(=O)c1ccccc1S2 | 5.8µM | - | - | ? | -
Cc1c(/C=N\NC(=O)C2COc3ccccc3O2)c2ccccc2n1C (stereo unspecified) | . | ? | - | ? | ?
CCN(CC)c1ccc2c(C)c(CO)c(=O)oc2c1 | 13µM | - | ? | ? | -
COc1ccc(C(=O)Nc2ccccc2C(=O)NC(Cc2ccc(O)cc2)C(=O)NNC(=O)c2ccccc2)cc1 (stereo unspecified) | - | - | 16.4µM | ? | -
COc1cc2c3nnc(-c4ccc(F)cc4)c-3cn(Cc3ccc(C)cc3)c2cc1OC | - | - | - | ? | ?
